mHTT-CaM PPI inh: disrupts binding of mutant huntingtin to calmodulin | actives 3.6% (n = 190,000) | inhibition, % at 15 µM | AID 1671202 | P42858 | AlphaScreen His-mHTT/GST-CaM binding, luminescence;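 also: 0% = both proteins with DMSO and 100% = one protein alone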
Pf apPOL inh: Pf-apPOL DNA polymerase inhibition; inhibition, % at 10 µM; Recombinant Pf-apPOL, molecular beacon fluorescence, 1.5 h; actives 0.25% (n = 210,000)
An asterisk follows results filed as active; i = inactive; · = no result given; + = active, no number. Sampled rows, rich in hits. Any-hit rate of the full collection: about 3.6%. Rule as the data show it: active = inhibition above about 50%; inactive = the rest.

SMILES	mHTT-CaM PPI inh	Pf apPOL inh
CCN(Cc1ccccc1)S(=O)(=O)c1ccc(F)c(C(=O)Nc2cc(OC)ccc2OC)c1	-2	-6
N#Cc1c(-n2cccc2/C=N/O)sc2c1CCCC2	i	2
Cc1cc(C)cc(NC(=O)CSc2nc3c(c(=O)n2-c2ccc([N+](=O)[O-])cc2)SCC3)c1	13	-5
CC1CCN(C(=O)C2(c3ccc(NS(C)(=O)=O)cc3)CCCCC2)CC1	-10	8
COC(=O)C(N)c1cc(Br)ccc1OC (stereo not given)	0	0
Cc1nnsc1C(=O)N1CCN(Cc2nc3ccccc3[nH]2)CC1	-15	-6
COc1ccc(S(=O)(=O)N2CC=C(c3cn(C(C)C)c4ncccc34)CC2)cc1	6	-1
Cc1[nH]c2ccccc2c1CCNC(=O)/C(=C/c1ccc2c(c1)OCO2)NC(=O)c1ccccc1	75*	-8
CC(C)(C)N=C1Nc2ccccc2NC12CCCN(C(=O)NCc1ccco1)C2 (stereo not given)	30	4
COc1ccc(C(=O)N2CCCC(C)(C(=O)NCc3ccc(C)cc3)C2)c(OC)c1 (stereo not given)	4	4
COc1ccc(C=NCC23CC4CCC(CC(C4)C2)C3)cc1	-3	3
Cc1cccc(C(=O)N=c2sccn2Cc2ccccc2C(=O)N2CCCC2)c1	15	0
COc1ccc(/C=C2\C(C)=C(C#N)c3nc(N)c(C#N)c(C)c32)cc1OC	29	-7
CCC(C(=O)Nc1cc(C)cc(C)c1)c1ccccc1 (stereo not given)	-35	-7
CNC(=O)N1CCCC(c2cccc(C(=O)N3CCN(c4ccccc4Cl)CC3)c2)C1 (stereo not given)	3	-1
CN1/C(=C\C(C[N+](=O)[O-])c2ccc3c(c2)OCO3)C(C)(C)c2ccccc21 (stereo not given)	83*	-17
COc1ccc(-c2cc(=O)oc3cc4occ(-c5ccccc5)c4cc23)cc1	1	5
O=C(Cc1cccs1)Nc1nnc(C2CC(=O)N(c3ccccc3)C2)o1 (stereo not given)	60*	12
CC1=CC(=O)C(C(C)C)=C/C1=N\OC(=O)c1cccs1	+	7
CCCCNC(=O)c1cnn2c(C)c(Cc3cc(C)ccc3C)c(C)nc12	11	0
CC(C)CC1NC2(CCN(C(=O)c3ccccc3F)CC2)N(C2CC2)C1=O (stereo not given)	-4	0
COC(=O)c1ccc(NC(=O)N2CC(C)Oc3ccc(C)cc32)cc1 (stereo not given)	5	-7
O=C(Nc1ccc2c(c1)OC(F)(F)O2)c1ccc(Cl)c([N+](=O)[O-])c1	0	-6
Cc1nn(Cc2ccc(Cl)cc2)c(C)c1NC(=O)c1noc2c1CCCCC2	67*	2
O=c1ccc(-c2ccc(Cl)cc2)nn1CCNS(=O)(=O)c1ccc2c(c1)CCCC2	80*	-10
SMILES	mHTT-CaM PPI inh	Pf apPOL inh
CCCn1cc2c3c(cccc31)CN(C(=O)Nc1cc(OC)ccc1OC)CC2	73*	-1
CN(C)c1cccc(C(=O)N2CCC(CCOc3ccccc3)CC2)c1	86*	-2
COc1ccccc1N=Cc1cc(OC)c(OCc2ccccc2)cc1[N+](=O)[O-]	95*	-12
CCCc1nn(-c2ccc(Cl)c(Cl)c2)c(C(C)C)c1C(=O)N1CCOCC1	62*	0
Cc1ccc(C)c(Cc2ccc([N+](=O)[O-])cc2)c1	-22	-3
Cc1cc(C)cc(NC(=O)Cc2nc(-c3ccccn3)n[nH]2)c1	78*	-9
O=C(CC(NCc1ccccn1)C(=O)O)Nc1cc(Cl)ccc1Cl (stereo not given)	100*	-1
O=C(Nc1cccc(Cl)c1)c1cnn2c(C(F)(F)F)cc(-c3ccco3)nc12	5	0
Cc1ccc(NC(=O)C2CCCN(C(=O)c3ccccc3F)C2)cc1Cl (stereo not given)	26	6
Cc1ccc(C(=O)NCCN=Cc2ccc(Cl)cc2Cl)cc1	5	6
CC(=O)N1CCc2ccccc2C1C(=O)N1CCN(c2cccc(Cl)c2)CC1 (stereo not given)	78*	-3
Cc1ccc(NC(=O)CSc2nnc(-c3ccco3)c(-c3ccco3)n2)cc1C	93*	8
Fc1ccc(NC/C=C/c2ccco2)cc1Cl	91*	-2
CC(=O)Nc1ccc(NC(=O)c2ccc(Cl)cc2Cl)cc1	-9	-8
CCN1C(=O)Cc2cc(C(=O)N3CCN(c4ccccc4C)CC3)ccc21	68*	1
CCOc1cc(C=C2C(=O)c3ccccc3C2=O)ccc1OC(C)C(=O)O (stereo not given)	16	-4
CC(C)(C)C1=CC(=Cc2cc(C(C)(C)C)c(O)c(C(C)(C)C)c2)C=C(C(C)(C)C)C1=O	18	·
Cc1ccc2[nH]c3c(c2c1)CCCC3NC(N)=O (stereo not given)	30	-10
CCC(=O)NC(c1cccc([N+](=O)[O-])c1)c1ccc2cccnc2c1O (stereo not given)	100*	-2
O=C(CCC1CCCN(C(=O)Nc2ccc(F)cc2)C1)N1CCCCC1 (stereo not given)	1	-5
COc1cc(OC)c(OC)cc1CNc1sc2c(c1C(=O)Nc1ccccc1OC)CCC2	53*	-15
Cc1ccc(C(=O)N2CCC3(CC2)NC(=O)c2cc(F)ccc2N3C)c(C)c1	56*	0
COc1cccc(CNC(=O)C2(C)CCCN(C(=O)Nc3cccc(Cl)c3C)C2)c1 (stereo not given)	-6	-7
CCC1=NS(=O)(=O)c2cccnc2N1c1cccc(CC)c1	-2	0
NC(=S)N=Nc1c2nnnc2c(NNC(N)=S)c2n[nH][nH]c12	100*	·
SMILES	mHTT-CaM PPI inh	Pf apPOL inh
N#Cc1c(N)nc2c(c1-c1cccc([N+](=O)[O-])c1)CCCCCC2	5	-4
O=C1c2[nH]nc(-c3ccccc3)c2C(c2cccc([N+](=O)[O-])c2)N1c1ccccc1 (stereo not given)	28	28
Cc1ccc2cccc(OCc3ccccc3)c2n1	-6	10
COc1cc(C(=O)Nc2sc(Cc3ccccc3)c(C)c2C(N)=O)cc(OC)c1OC	0	-9
Cc1cc(C)c(NC(=O)c2ccncc2)c(Cl)c1	-3	-2
O=C(Nc1cccc(C(F)(F)F)c1)c1ccc(-c2ccccc2F)cc1	·	-6
CC1=CC(=O)C(C(C)C)=C/C1=N\OC(=O)c1ccccc1C	i	2
COc1ccc(-c2csc3c(=O)n(CC(C)C)cnc23)cc1	-24	-5
COC(=O)C1=C(C)NC(SCC(=O)NC2CCCCC2)=C(C#N)C1c1ccccc1F (stereo not given)	-4	-7
Cc1ccccc1NC(=O)c1ccc(-c2ccsc2)nc1	2	59*
COc1ccc(NC(=O)C2CCN(c3cn[nH]c(=O)c3)CC2)cc1	2	-4
COc1ccc(S(=O)(=O)N=C2C=C(C(C)C)C(=O)C=C2C)cc1	-2	5
C=CCc1ccc(OCCn2c(C(O)CC)nc3ccccc32)c(OC)c1 (stereo not given)	-6	-12
CCN1CCN(CC(=O)N2N=C(c3ccc(F)cc3)CC2c2cccn2C)CC1 (stereo not given)	98*	-4
COc1cccc(Oc2coc3cc(OC(=O)c4ccccc4)ccc3c2=O)c1	-1	-13
COc1ccc(N=C/C=C/c2ccccc2Cl)cc1Cl	55*	-4

Compound activity deposited in PubChem BioAssay by University of Kansas High Throughput Screening Laboratory.
